Reference: PubChem BioAssay (Tox21)
Results filed as inconclusive are left out. Entries that show only a call come without a potency. The source made the active and inactive calls. The call rests on the fitted dose curve; in most records, active means well fitted cell-killing curve with a large enough effect in the repeat runs; inconclusive means weak or mixed curves, or effect the other way; inactive means flat fitted curve, though single readings scatter.

experiment: qHTS assay to identify small molecule agonists of the constitutive androstane receptor (CAR) signaling pathway - cell viability counter screen (AID 1224836); conditions: HepG2-CYP2B6-hCAR viability, CellTiter-Fluor, 23 h, PK11195 added to every well; series mostly up to 92.4 µM; further: nearly all actives have a fitted effect of over 45% in size
Summary of the method: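 Double-stable HepG2 hepatoma cells (hCAR plus CYP2B6-2.2kb) are treated for 23 h at 37 C with test compounds in 15-point concentration series. PK11195 at 0.75 uM final is co-added. Cell viability is quantified by CellTiter-Fluor.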

| Structure (SMILES) | Potency | viability change, negative = cytotoxic |
| --- | --- | --- |
| CCCCCCOC(=O)CC | inactive | – |
| O=S(=O)(O)CCN1CCN(CCO)CC1 | inactive | – |
| Cc1cc(C(C)(C)C)c(O)c(C)c1CC1=NCCN1 | inactive | – |
| CC(C)(C)c1n[nH]c(=S)n(N)c1=O | inactive | – |
| CCC(C)NC(N)=O (stereo not drawn) | inactive | – |
| Oc1cn2c(n1)Nc1ccc(Cl)c(Cl)c1C2 | – | -4.95% [at 19 µM] (inactive) |
| Cc1nc2n(c(=O)c1CCN1CCC(c3noc4cc(F)ccc34)CC1)CCC[C@H]2O | – | 2.64% [at 19 µM] (inactive) |
| NS(=O)(=O)c1ccc(NC(=O)CCC(=O)O)cc1 | inactive | – |
| C=C(C)C(=O)OCC(C)(C)COC(=O)C(=C)C | inactive | – |
| CCCCCCCCSCC | inactive | – |
| C=C(C)C1CCC(C)(O)CC1 (stereo not drawn) | inactive | – |
| On1nnc2ccccc21 | inactive | – |
| NC(CO)C(=O)NNCc1ccc(O)c(O)c1O (stereo not drawn) | inactive | – |
| O=C(CCNNC(=O)c1ccncc1)NCc1ccccc1 | inactive | – |
| CC(C)NCC(O)COc1cccc2[nH]ccc12 (stereo not drawn) | inactive | – |
| N[C@@H](COP(=O)(O)O)C(=O)O | – | 0.478% [at 19 µM] (inactive) |
| O=C1CC(c2ccc(Cl)cc2)CC(=O)N1 | inactive | – |

| Structure (SMILES) | Potency | viability change, negative = cytotoxic |
| --- | --- | --- |
| CCOc1cc(NC(C)=O)ccc1C(=O)OC | inactive | – |
| CCOC(=O)c1ncn2c1CN(C)C(=O)c1cc(F)ccc1-2 | inactive | – |
| CC(C)N(c1ccccc1)C(C)C | inactive | – |
| CC(C)(C)c1nnc(NS(=O)(=O)c2ccc(N)cc2)s1 | inactive | – |
| C=CCCCCCCCCCCCC | inactive | – |
| CCCN1C[C@H](CSC)C[C@@H]2c3cccc4[nH]cc(c34)C[C@H]21 | inactive | – |
| CC(C)NCC(O)COc1ccc(COCCOC(C)C)cc1 (stereo not drawn) | inactive | – |
| COCCOCCOCCOCCOCCO | inactive | – |
| N#Cc1ccc(C(=O)O)cc1 | inactive | – |
| COCCOC(=O)C1=C(C)NC(C)=C(C(=O)OC(C)C)C1c1cccc([N+](=O)[O-])c1 (stereo not drawn) | inactive | – |
| CCCCCCCCOS(=O)(=O)O | inactive | – |
| CC(=O)NCc1c(I)c(NC(C)=O)c(I)c(C(=O)O)c1I | inactive | – |
| CC(C)C[C@H](NC(=O)CNC(=O)[C@H](Cc1ccc(O)cc1)NC(=O)[C@H](CO)NC(=O)[C@H](Cc1c[nH]c2ccccc12)NC(=O)[C@H](Cc1cnc[nH]1)NC(=O)[C@@H]1CCC(=O)N1)C(=O)N[C@@H](CCCN=C(N)N)C(=O)N1CCC[C@H]1C(=O)NCC(N)=O (stereo in doubt) | inactive | – |
| COc1cc(C(=S)N2CCOCC2)cc(OC)c1OC | inactive | – |
| CC(C)(C)NC(N)=O | inactive | – |
| Cc1ccc(C=O)cc1C | inactive | – |
